Shown are actives, neighbours in structure and some others; about 1.5% of the full set was active somewhere.
RAD52 inh: RAD52 DNA annealing inhibitors, primary screen, biochemical, FRET, single point, set 2. DNA repair protein RAD52 homolog (Homo sapiens), P43351. inhibition, % at 18.7 µM. recombinant RAD52 DNA annealing, FRET fluorescence. 0.46% of 360,000 active;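 active = every replicate showing at least 50% inhibition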
Target sequence (P43351 whole entry, looked up): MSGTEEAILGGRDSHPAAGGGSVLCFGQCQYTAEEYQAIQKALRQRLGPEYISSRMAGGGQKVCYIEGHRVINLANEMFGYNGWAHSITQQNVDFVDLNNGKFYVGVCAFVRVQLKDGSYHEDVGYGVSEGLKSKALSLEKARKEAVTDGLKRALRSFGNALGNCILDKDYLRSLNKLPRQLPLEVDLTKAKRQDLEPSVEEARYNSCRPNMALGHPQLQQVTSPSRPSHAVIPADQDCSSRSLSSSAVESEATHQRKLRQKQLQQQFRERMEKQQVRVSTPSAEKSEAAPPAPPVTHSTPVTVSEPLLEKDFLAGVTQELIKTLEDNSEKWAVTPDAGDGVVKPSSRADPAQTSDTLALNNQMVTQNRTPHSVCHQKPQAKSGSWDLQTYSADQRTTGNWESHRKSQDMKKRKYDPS
NSD2 inh: NSD2 histone methyltransferase inhibitors, primary screen, biochemical, AlphaScreen, single concentration, set 2; inhibition, % at 12.5 µM; Histone-lysine N-methyltransferase NSD2 (Homo sapiens), O96028; AID 743445, 2014; NSD2 peptide methylation, 120 min; 0.54% of 310,000 active; in the data active = inhibition above about 50%
CASP6 VEID inh: human caspase-6 inhibitors, primary screen, biochemical, VEID-R110 fluorescence, single point, set 2 | inhibition, % at 12.5 µM | purified caspase-6, Z-VEID-R110 cleavage fluorescence | 0.53% of 350,000 active | AID 686996, 2013;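 active = mean inhibition across replicates at least about 35%, with every replicate also reaching that limit, limit read from the data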;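 also: 0% = median of neutral control wells and 100% = no fluorescence left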
miR122 inh: miR-122 Renilla sensor signal increase in Huh7, primary screen, miR-122 inhibitor project, cell-based, single point, plate reader | 0.3% of 340,000 active | Huh7 miR-122 Renilla luciferase sensor, 48 h; neutral wells = 0, positive control = 100 | activation (reporter increase), % at 12.5 µM;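 active = mean replicate activation score at least 90 and every replicate individually at or above 90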;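 also: higher luciferase means less miR-122 activity so hits act as miR-122 inhibitors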
AF4-AF9 inh: inhibitors of AF4 peptide binding to AF9, primary screen, biochemical, AlphaScreen, biotin-AF4 peptide, FLAG-AF9, single point; Protein AF-9 (Homo sapiens), P42568; inhibition, % at 10 µM; 0.47% of 350,000 active;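 active = every replicate reaching a set inhibition limit, whatever the replicate mean, cut at about 25% in these data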;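 also: 0% = plate neutral control median and 100% = total signal loss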
* marks the source's active call; other numbers are inactive results; i = inactive; . = no result shown; ! = not confirmed by another sample; [ ] = dose if it differs, or a comment.

SMILES	RAD52 inh	NSD2 inh	CASP6 VEID inh	miR122 inh	AF4-AF9 inh
COCC(=O)N(C)C[C@@H]1Oc2cc(C#CCC(C)C)ccc2S(=O)(=O)N([C@@H](C)CO)C[C@H]1C	0	.	1	0[16.7 µM]	3
O=C(NCCCn1ccnc1)c1cccc(S(=O)(=O)Nc2ccc(F)cc2)c1	-4	-1	1	142*	-1
C[C@@H]1CCCCO[C@H](CN(C)Cc2ccccc2)[C@H](C)CN([C@H](C)CO)C(=O)c2cc(NS(C)(=O)=O)ccc2O1	.	.	.	-1[16.7 µM]	.
O=C(C[C@H]1CC[C@@H]2[C@H](COC[C@@H](O)CN2Cc2cccc(Cl)c2)O1)Nc1nccs1	-1	.	3	5[16.7 µM]	0
Cc1ccc(S(=O)(=O)N2CCCCC2)cc1C(=O)Nc1ccc(S(=O)(=O)Nc2ncccn2)cc1	1	.	51*	8	1
CCCNC(=O)[C@H]1[C@H](CO)[C@H]2Cn3c(ccc(-c4ccc(F)cc4)c3=O)[C@@H]1N2CC	-11	.	-3	5[16.7 µM]	-1
O/N=C1\CCC\C1=C/c1ccco1	.	4	.	-3	.
COCC(=O)N1CC[C@@H]2[C@@H](CO)N(C)c3ccc(-c4cccc(F)c4)cc3[C@@H]21	-17	.	.	5[16.7 µM]	.
Cc1ccc(NC(=O)c2ccc(S(=O)(=O)N3CCOCC3)cc2)nc1	.	0	.	216*	.
CCc1nc2c(OCc3ccc(C(=O)OC)cc3)cccn2c1N(C)C(=O)c1ccc(C)cc1	-47	1	39*	0	3
CCCNC(=O)C[C@H]1CC[C@@H]2[C@H](COc3ccc(NC(=O)Cc4cccs4)cc3C(=O)N2C)O1	.	.	.	10[16.7 µM]	.
COc1ccc2c3c([nH]c2c1)[C@H](CO)N(C(=O)c1ccncc1)CC31CN(C(=O)CC2CC2)C1	.	.	.	.	-6
COc1ccc(/C=C2\SC(=O)N(CCC(=O)Nc3ccccc3)C2=O)cc1OC	.	-3	.	.	.
O=C1O[C@@H](c2ccccc2)[C@@H](c2ccccc2)N2[C@@H](c3ccc(OCCO)cc3)[C@]3(C(=O)Nc4ccc(C#CCCO)cc43)[C@@H](C(=O)N3CCN(c4ncccn4)CC3)[C@H]12	52*	.	1	.	1
C[C@@H]1CCCCO[C@H](CN(C)Cc2ccc(C(F)(F)F)cc2)[C@H](C)CN([C@H](C)CO)C(=O)c2cc(N(C)C)ccc2O1	-3	.	2	-16[16.7 µM]	35*
CC(=O)Nc1ccc2nc(CN3CCC(CO)(CCc4ccccc4)CC3)ccc2c1	-53	-1	0	162*	-1
CC(C)c1ccc(/C=C/C(=O)CCC(=O)O)cc1	-12	0	3	213*	-1
CC(C)NC(=O)Nc1ccc2c(c1)C(=O)N([C@@H](C)CO)C[C@@H](C)[C@@H](CN(C)Cc1ccc(C(=O)O)cc1)OCCCC[C@@H](C)O2	-8	.	-2	0[16.7 µM]	0
COc1ccc(NS(=O)(=O)c2cc3c(cc2C)N(C)CCO3)cc1	-15	.	0	95*	10
O=C1CCCC2=C1C(c1ccc(Br)cc1)c1c([nH]c(=S)[nH]c1=O)N2 (configuration not stated)	.	0	.	19	.
COc1ccc(Cl)cc1NC(=O)CN1CCCCCC1	-4	-6	0	.	0
CO[C@H]1CN(C)C(=O)c2ccc(NC(=O)CC(F)(F)F)cc2OC[C@@H](C)N(CC2CC2)C[C@H]1C	16	.	0	.	-14
CN1C(=O)c2cc(NC(=O)Nc3ccccc3)ccc2OC[C@H]2O[C@H](CC(=O)O)CC[C@H]21	-8	.	.	.	-2
O=C1[C@H]2[C@@H](c3ccccc3)N[C@]3(CCCN(CC4CCCCC4)C3=O)[C@H]2C(=O)N1Cc1ccccc1	-25	.	41*	3	-1
CCN1[C@@H]2Cn3c(ccc(-c4ccncc4)c3=O)[C@H]1[C@@H](C(=O)Nc1ccccc1)[C@@H]2CO	4	.	1	.	-11
SMILES	RAD52 inh	NSD2 inh	CASP6 VEID inh	miR122 inh	AF4-AF9 inh
Cc1cc(C(=O)NCC(c2ccco2)N(C)C)ccc1[N+](=O)[O-] (configuration not stated)	-15	2	-3	-3	46*
COc1ccc(C(=O)/C=C/c2ccc(N(C)C)cc2)c(OC)c1	i	-9	-2	212*	1
COc1ccc(C#Cc2cnc3c(c2)C(=O)N([C@H](C)CO)C[C@H](C)[C@H](CN(C)C(=O)CN(C)C)O3)cc1	34	.	0	-3[16.7 µM]	9
Cc1cc(C)cc(C(=O)OCC(=O)NCc2ccco2)c1	-11	-1	51*	.	2
Cc1ccc(S(=O)(=O)NCc2ccccn2)c(C)c1	-9	-3	0	8	-5
C[C@H]1CN([C@@H](C)CO)S(=O)(=O)c2ccc(-c3ccccc3)cc2O[C@H]1CN(C)CC1CC1	17	.	-1	0[16.7 µM]	3
COc1ccccc1NS(=O)(=O)c1cc(NC(=S)NCC2CCCO2)ccc1C (configuration not stated)	-54	2	2	99*	0
O=C(O)CN1C(=O)/C(=C\c2ccccc2OCc2ccc(F)cc2)SC1=S	-17	16	16	-9	0
CC(C)NC(=S)N/N=C/c1sc(N2CCCCC2)nc1-c1cccs1	-96	-1	1	0	-1
C[C@@H]1CN([C@@H](C)CO)C(=O)Cc2cc(NC(=O)Nc3ccccc3)ccc2O[C@H]1CN(C)S(C)(=O)=O	7	.	-3	2[16.7 µM]	1
COc1ccc(NC(=O)N(C)C[C@H]2OCCCC[C@@H](C)Oc3ccc(NS(=O)(=O)c4ccccc4)cc3C(=O)N([C@H](C)CO)C[C@@H]2C)cc1	99*	.	3	5[16.7 µM]	-1
COc1ccc(NC(=O)Nc2ccc3c(c2)CC(=O)N([C@H](C)CO)C[C@H](C)[C@@H](CN(C)Cc2ccc(Oc4ccccc4)cc2)O3)cc1	67*	.	-3	-9[16.7 µM]	3
Cc1ccc(Nc2nc(C(=O)NCc3ccco3)cs2)cc1	.	1	.	162*	.
COc1ccc(-c2c(C)nn3c(-c4ccccc4)cc(C)nc23)cc1	-15	.	-1	.	27*
C[C@@H]1CCCCO[C@@H](CN(C)C(=O)NC2CCCCC2)[C@@H](C)CN([C@H](C)CO)C(=O)c2cc(NS(=O)(=O)c3cccs3)ccc2O1	-6	.	0	0[16.7 µM]	-2
C[C@@H]1CN([C@H](C)CO)C(=O)c2cccc(NC(=O)CCCCCC(=O)Nc3ccccc3N)c2O[C@@H]1CN(C)C(=O)Nc1ccc2c(c1)OCO2	-16	.	2	.	6
COc1ccc([C@H]2CC(=O)C=C(/C=C/c3ccccc3)C2)cc1OC	-15	.	0	0	29*
O=C(O)CC1(c2ccccc2)C(=O)c2ccccc2C1=O	.	-2	.	-6	.
